A short description of test [1]: qHTS assay to identify small molecule antagonists of the estrogen related receptor (ERR) signaling pathway from Tox21 library - cell viability counter screen (AID 1224834). Further: nearly all actives have a fitted effect of over 30% in size. Further: potency means the concentration at half of the fitted maximal effect. Put shortly:
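ERR reporter cells, 2,000 per well, rested 6 h, then exposed to compound in DMSO for 17.5 hours at 37 C. Viability read as fluorescence after 30 min with CellTiter-Fluor.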
In general terms: In qHTS, concentration-response curves come from the screen itself.

For test [2], the target named is Luciferin 4-monooxygenase (Photinus pyralis) (UniProt P08659). Put plainly: qHTS assay to identify small molecule inhibitors of firefly luciferase (AID 1224835). Further: nearly all actives have a fitted effect of over 25% in size. Further: potency means the concentration at half of the fitted maximal effect. In a few lines:
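Biochemical qHTS: compounds run as interplate titrations against purified firefly enzyme, with D-luciferin and ATP each at its KM concentration. Light output recorded by CCD imaging.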

A short description of test [3]: qHTS assay to identify small molecule agonists of the constitutive androstane receptor (CAR) signaling pathway - cell viability counter screen (AID 1224836). Further: nearly all actives have a fitted effect of over 45% in size. Put shortly: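 Using CellTiter-Fluor, viability of HepG2 cells harbouring hCAR and CYP2B6-2.2kb was measured following 23 h incubation with a 15-concentration compound series plus PK11195 (0.75 uM final).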
The nature of test [4]: qHTS assay to identify small molecule antagonists of the constitutive androstane receptor (CAR) signaling pathway - cell viability counter screen (AID 1224837). Further: nearly all actives have a fitted effect of over 45% in size. Put shortly: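 HepG2 cells stably carrying hCAR and CYP2B6-2.2kb reporter, stimulated with 50 nM CITCO and compounds at 15 concentrations for 23 h at 37 C. Viability measured by CellTiter-Fluor fluorescence.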
Test [5] has as its target Nuclear receptor subfamily 1 group I member 3 (Homo sapiens) (UniProt Q14994). Put plainly: qHTS assay to identify small molecule antagonists of the constitutive androstane receptor (CAR) signaling pathway (AID 1224838). Further: nearly all actives have a fitted effect of over 40% in size. In a few lines: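 HepG2 cells stably carrying hCAR and a CYP2B6-2.2kb luciferase reporter, seeded 4 hrs before compound (15 concentrations). Stimulated with 50 nM CITCO for 24 hr at 37 C. ONE-Glo luminescence read after 30 min at room temperature.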

A short description of test [6]: qHTS assay to identify small molecule antagonists of the estrogen related receptor signaling pathway with the pleiotropic PPARgamma coactivator (PGC) from Tox21 10K library - cell viability counter screen (AID 1224840; active means well fitted cell-killing curve with a large enough effect in the repeat runs, not every such curve was filed as active; further: nearly all actives have a fitted effect of over 40% in size; further: potency means the concentration at half of the fitted maximal effect). Put shortly:
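PGC/ERR cells (2,000/well) plated 6 h, then compound-treated for 17.5 h at 37 C. Viability measured by CellTiter-Fluor fluorescence after 30 min at 37 C, multiplexed with the pathway assay.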

The nature of test [7]: qHTS assay to identify small molecule antagonists of the estrogen related receptor signaling pathway with the pleiotropic PPARgamma coactivator (PGC) from Tox21 10K library (AID 1224841; call rule not given here; further: actives are mostly falling curves and most rising ones were filed inactive; nearly all actives have a fitted effect of over 50% in size; further: potency means the concentration at half of the fitted maximal effect). Put shortly:
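PGC/ERR cell line, 2,000 cells/well, pre-incubated 6 hours at 37 C, then exposed to compounds for 18 hours at 37 C; luciferase read with One-Glo luminescence after 30 min at room temperature.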

The nature of test [8]: qHTS assay to identify small molecule agonists of the estrogen related receptor signaling pathway with the pleiotropic PPARgamma coactivator (PGC) from Tox21 10K library (AID 1224842). Further: nearly all actives have a fitted effect of over 15% in size. Put shortly:
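PGC/ERR reporter cell line, 2,000 cells per well, incubated 6 h at 37 C before 23 nL compound in DMSO was added. After 18 h at 37 C, One-Glo luminescence read following 30 min at room temperature.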

The target in test [9] is Thyrotropin receptor (Homo sapiens) (UniProt P16473). Put plainly: qHTS assay to identify small molecule agonists of the thyroid stimulating hormone receptor (TSHR) signaling pathway (AID 1224843; calls by dose curve; further: nearly all actives have a fitted effect of over 45% in size). In a few lines: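 Steps: seed 800 TSHR-HEK293 cells per well; add test compound and hold 30 min at ambient temperature; dispense cAMP-d2 then anti-cAMP cryptate; incubate 1 h at ambient; measure fluorescence intensity.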
Chain of Thyrotropin receptor (Homo sapiens) (P16473 whole entry, looked up): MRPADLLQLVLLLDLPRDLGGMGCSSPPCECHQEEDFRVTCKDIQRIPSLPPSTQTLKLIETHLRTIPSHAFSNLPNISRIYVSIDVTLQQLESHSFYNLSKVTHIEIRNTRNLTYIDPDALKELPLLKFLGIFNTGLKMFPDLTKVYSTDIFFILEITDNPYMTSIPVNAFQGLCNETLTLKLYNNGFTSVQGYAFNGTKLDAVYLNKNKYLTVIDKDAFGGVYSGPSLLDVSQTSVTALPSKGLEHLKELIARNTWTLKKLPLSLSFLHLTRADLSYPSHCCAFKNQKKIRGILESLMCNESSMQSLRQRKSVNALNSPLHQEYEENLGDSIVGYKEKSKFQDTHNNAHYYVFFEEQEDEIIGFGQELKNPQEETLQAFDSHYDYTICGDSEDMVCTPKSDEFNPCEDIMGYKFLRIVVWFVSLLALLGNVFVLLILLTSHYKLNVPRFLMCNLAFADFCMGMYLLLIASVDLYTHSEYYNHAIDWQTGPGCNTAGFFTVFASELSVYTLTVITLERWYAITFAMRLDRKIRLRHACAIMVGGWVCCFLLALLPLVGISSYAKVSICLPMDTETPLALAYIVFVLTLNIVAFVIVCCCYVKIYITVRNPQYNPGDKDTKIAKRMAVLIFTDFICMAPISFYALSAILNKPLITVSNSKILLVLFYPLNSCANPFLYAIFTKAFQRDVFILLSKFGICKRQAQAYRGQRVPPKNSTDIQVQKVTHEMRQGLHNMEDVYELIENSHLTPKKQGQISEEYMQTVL

Test [10] can be described thus: qHTS assay to identify small molecule agonists of the hypoxia (HIF-1) signaling pathway - cell viability counter screen (AID 1224844; calls by dose curve; further: nearly all actives have a fitted effect of over 50% in size). Put shortly: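 HRE-bla ME-180 cells, 2,000/well in 0.5% dialyzed FBS medium, treated 17 h at 37C with compounds. Viability read in the same wells as the bla reporter, by CellTiter-Glo luminescence after 30 min at room temperature.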

Test [11] in a line: qHTS assay to identify small molecule agonists of the hypoxia (HIF-1) signaling pathway (AID 1224846; active means well fitted activation curve with a large enough effect in the signal ratio in the repeat runs, not every such curve was filed as active; the % refers to the signal ratio). In a few lines:
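HRE-bla ME-180 beta-lactamase reporter cells in medium with 0.5% dialyzed FBS, pre-incubated 5 h then exposed to compounds 17 h at 37C, 5% CO2; reporter induction read with CCF4-AM FRET substrate.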

A short description of test [12]: qHTS assay to identify small molecule agonists of H2AX - cell viability counter screen (AID 1224847; calls by dose curve; further: nearly all actives have a fitted effect of over 30% in size; further: potency means the concentration at half of the fitted maximal effect). Put shortly:
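Quantitative HTS viability measurement: CHO-K1 wild-type cells in serum (10% FBS) medium, short 3 hr drug exposure at 37C with 0.76% DMSO, CellTiter-Glo luminescent detection.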

Test [13] can be described thus: qHTS assay to identify small molecule antagonists of the estrogen related receptor (ERR) signaling pathway from Tox21 library (AID 1224848). Further: nearly all actives have a fitted effect of over 50% in size. In a few lines:
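Luminescent reporter read-out (ONE-Glo) from NTP's ERR cell line after 18 h treatment at 37 C with DMSO-dissolved Tox21 compounds; cells pre-plated 6 h beforehand at 2,000 per well.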

Test [14] can be described thus: qHTS assay to identify small molecule agonists of the estrogen related receptor (ERR) signaling pathway from Tox21 library (AID 1224849; calls by dose curve; further: nearly all actives have a fitted effect of over 15% in size). Conditions: ERR reporter cell line, ONE-Glo luciferase, 18 h; at 92.4 µM (top of the series). Put shortly: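 ERR reporter cells (NTP line) pre-incubated 6 hours at 37 C, then exposed to compounds for 18 hours at 37 C. ONE-Glo luciferase luminescence was read after 30 minutes at room temperature.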

A short description of test [15]: qHTS RealTime-Glo MT Cell Viability Assay in HepG2 cells - 24 hour (AID 1224867). Further: nearly all actives have a fitted effect of over 50% in size. In a few lines:
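Viability was tracked continuously by NanoLuc luminescence from prosubstrate reduced by living HepG2 cells, at successive time points over 40 h of compound exposure. Cells with reagent were preincubated 5 h at 37 °C before compound addition.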

The nature of test [16]: qHTS RealTime-Glo MT Cell Viability Assay in HEK293 cells - 32 hour (AID 1224868). Further: nearly all actives have a fitted effect of over 50% in size. Further: potency means the concentration at half of the fitted maximal effect. Put shortly:
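Viability tracked continuously by luminescence as live cells reduce a prosubstrate for NanoLuc; HEK293 cells preincubated 5 h, compound-treated at 37 C, and read at 0, 8, 16, 24, 32 and 40 h.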

The nature of test [17]: A CellTox Green Cytotoxicity Assay to monitor cytotoxicity in HEK293 cells - 0 hour (AID 1224869). Further: nearly all actives have a fitted effect of over 50% in size. Put shortly:
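HEK293 cells, 600/well, were preincubated 5 hours and then exposed to compounds at 37 C for up to 40 hours. A cell-impermeant cyanine dye staining dead-cell DNA was read by fluorescence at 0, 8, 16, 24, 32 and 40 h time points.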

Test [18] is described as follows: qHTS assay to identify small molecule agonists of H2AX (AID 1224845; active means well fitted activation curve with a large enough effect in the signal ratio in the repeat runs, not every such curve was filed as active; the % refers to the signal ratio). Put shortly:
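Wild-type CHO-K1 cells, plated overnight, exposed 3hr at 37C to 15 concentrations (0.76% DMSO final). Lysed, then HTRF anti-pH2AX (S139) cryptate and anti-H2AX-d2 antibodies, 24 hr room temperature; 665/620 nm emission read.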

In test [19] the target is Nuclear receptor subfamily 1 group I member 3 (Homo sapiens) (UniProt Q14994). Put plainly: qHTS assay to identify small molecule agonists of the constitutive androstane receptor (CAR) signaling pathway (AID 1224839). Further: nearly all actives have a fitted effect of over 15% in size. Further: potency means the concentration at half of the fitted maximal effect. Put shortly: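 Double-stable HepG2 cells (hCAR, CYP2B6-2.2kb) seeded 4 h before compound addition. Exposure 24 h with 0.75 uM PK11195 final. Luciferase detected by ONE-Glo.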
Chain of Nuclear receptor subfamily 1 group I member 3 (Homo sapiens) (Q14994 whole entry, looked up): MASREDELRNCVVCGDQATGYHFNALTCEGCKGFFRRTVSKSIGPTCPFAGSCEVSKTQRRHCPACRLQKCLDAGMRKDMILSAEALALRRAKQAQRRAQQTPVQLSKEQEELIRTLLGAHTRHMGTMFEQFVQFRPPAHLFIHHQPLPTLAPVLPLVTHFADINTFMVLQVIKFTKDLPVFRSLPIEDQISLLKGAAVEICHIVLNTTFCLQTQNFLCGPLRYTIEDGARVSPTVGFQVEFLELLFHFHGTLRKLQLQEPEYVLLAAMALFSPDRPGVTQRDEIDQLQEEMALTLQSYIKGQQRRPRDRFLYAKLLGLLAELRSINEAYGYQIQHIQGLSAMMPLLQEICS

Several values for one entry are separate records, joined by “and”; a condition that tells them apart may be missing. Identical values can stand only once. Results filed as inconclusive are left out. Some structures have more than one record in an assay (separate samples or runs), and their calls can disagree. Activity calls are given as the source filed them. Unless noted, the call rests on the fitted dose curve; in most records, active means well fitted curve in the direction sought with a large enough effect in the repeat runs; inconclusive means weak or mixed curves; inactive means no such curve, though single readings can be large; an effect the other way counts as inactive or inconclusive.
On the % scale 0 is the no-effect control and ±100 the full control effect.

Chain of Luciferin 4-monooxygenase (Photinus pyralis) (P08659 whole entry, looked up): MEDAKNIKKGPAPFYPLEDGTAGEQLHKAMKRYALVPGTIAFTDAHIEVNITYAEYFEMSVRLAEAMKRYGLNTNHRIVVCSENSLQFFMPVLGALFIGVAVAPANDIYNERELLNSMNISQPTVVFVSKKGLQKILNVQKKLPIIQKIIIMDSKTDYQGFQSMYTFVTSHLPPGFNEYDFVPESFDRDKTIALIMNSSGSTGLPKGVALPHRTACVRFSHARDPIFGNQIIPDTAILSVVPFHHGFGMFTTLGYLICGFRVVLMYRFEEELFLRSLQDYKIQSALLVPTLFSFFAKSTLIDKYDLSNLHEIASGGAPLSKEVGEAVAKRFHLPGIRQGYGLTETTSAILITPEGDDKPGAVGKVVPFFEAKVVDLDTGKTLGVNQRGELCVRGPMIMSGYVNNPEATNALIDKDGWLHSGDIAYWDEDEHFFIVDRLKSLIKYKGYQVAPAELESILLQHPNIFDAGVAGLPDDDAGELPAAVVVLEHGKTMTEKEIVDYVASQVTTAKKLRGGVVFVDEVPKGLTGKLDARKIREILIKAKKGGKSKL

With `C1=Cc2cccc3cccc1c23`, the Potency result in test [1], in test [2], in test [3], in test [4], in test [5] and in test [6] was “inactive” each time. For the same compound, the Potency entry in [8], in test [9], in [10], in test [12], in [13] and in test [15] was “inactive” in each case. Besides, the Potency result in [16] and in test [17] was “inactive” each time. The Potency in test [7] is 190 nM (active) and inactive. Also, the outcome in test [11] was inactive. Also, the activity change, positive = activation in [14] was -16.5% (inactive) and -13.1% (inactive).

As for `Oc1cc(Cl)ccc1Cl`, the Potency entry in [1], in test [2], in test [3], in [4], in [6] and in test [9] was “inactive” each time. Also, the Potency entry in [10], in [12], in [15], in [16] and in test [17] was “inactive” in each case. The compound was called inactive in test [11].

For `CC(C)NC(C)C`, the Potency entry in test [1], in test [2], in test [3], in test [4], in test [6] and in test [9] was “inactive” throughout. Besides, the Potency entry in [10], in test [12], in test [15], in [16] and in test [17] was “inactive” each time. In addition, the compound was called inactive in test [11].

Consider `Brc1ccc(Oc2cc(Br)c(Br)cc2Br)c(Br)c1`, for which the Potency result in test [1], in test [2], in [3], in [4], in [6] and in test [7] was “inactive” each time. For the same compound, the Potency result in test [8], in [10], in [18], in test [12], in test [13] and in [15] was “inactive” in each case. The Potency entry in test [17] is “inactive”. For the same compound, the compound was called inactive in [11]. Besides, in [14], the activity change, positive = activation was -14.5% (inactive). Also, in [16], the Potency was 43.6 µM (active).

For `Clc1nc(Cl)nc(Cl)n1`, the Potency result in test [1], in test [3], in test [4], in [5], in [19] and in test [6] was “inactive” in each case. In addition, the Potency result in [10], in test [12], in [15], in test [16] and in test [17] was “inactive” in each case. Also, the call in test [11] was inactive.

With `CCCCCc1cc(O)cc(O)c1`, the Potency in test [1] is 54.5 µM (active); in [2], 63.6 µM (active) and 39.9 µM (active); in [19], 54.5 µM (active); in test [6], “inactive and 48.6 µM (active)”; in [12], 113 µM (active); in [16] it was 24.5 µM (active). Besides, the Potency entry in [3], in [5], in test [9], in [10], in test [18] and in [17] was “inactive” throughout. The compound was classed as inactive in test [11].

Take `CCN(N=O)C(N)=O`: the Potency entry in [1], in test [2], in test [3], in test [4], in [6] and in test [9] was “inactive” in each case. Moreover, the Potency result in test [10], in test [12], in test [15], in [16] and in [17] was “inactive” each time. Moreover, in test [11], the result was inactive.

Consider `O=C(O)C(F)(F)C(F)(F)C(F)(F)C(F)(F)C(F)(F)C(F)(F)C(F)(F)F`, for which the Potency entry in test [1], in test [2], in test [3], in test [4], in test [6] and in [9] was “inactive” each time. In addition, the Potency result in test [18], in test [12], in test [15], in test [16] and in test [17] was “inactive” throughout. For the same compound, the outcome in [11] was inactive.

Source of the values: PubChem BioAssay (Tox21).
